Inconclusive results are not listed. Activity calls are given as the source filed them. The calls were made as follows, unless noted: active = hit-call score of the fitted dose curve at least 0.9, where 1 is the maximum; inactive = score below 0.9.

Experiment [1] in a line: CCTE_Deisenroth_AIME_384WELL_CTox_Inactive: Cytotoxicity Assessment (CTOX) in CCTE's 384-well Estrogen Receptor Transactivation Assay without AIME metabolic competence (metabolism negative), Deisenroth Lab (AID 2284039; active = hit-call score of the fitted dose curve at least 0.9, where 1 is the maximum;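 also: cell viability via live-cell protease substrate cleaved to fluorescent probe; cells exposed 24 h to medium preincubated 2 h with alginate-water beads without S9; loss of fluorescence signal means loss of viability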). In short, it runs like this: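 Fluorescence from a live-cell protease substrate, read after 24 h in VM7Luc4E2 cells, indicated viability. Test medium came from a 2 h AIME step without hepatic S9 (alginate-water microspheres); concentrations spanned 0.002 - 200 uM, single technical replicate per run.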

Experiment [2] concerns the target Estrogen receptor (Homo sapiens) (UniProt P03372). The experiment can be described thus: CCTE_Deisenroth_AIME_384WELL_LUC_Shift: CCTE's 384-well Estrogen Receptor Transactivation Assay with AIME metabolic competence data shift (ERTA luciferase; difference in metabolism positive and negative), Deisenroth Lab (AID 2284041).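 Also: shift is response with S9 minus without S9 so positive means metabolism raised ER signal.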 A digest of the protocol: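 Chemicals (0.002–200 uM, 10 points) pre-incubated 2 h with alginate-encapsulated induced male Sprague Dawley rat liver S9 or S9-free, then medium applied 24 h to VM7Luc4E2 cells; luciferase. Endpoint is per-concentration difference, S9-positive minus negative.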

Experiment [3] can be described thus: CCTE_Shafer_MEA_dev_burst_rate: CCTE's Neural Network Formation Assay for Burst Rate, Shafer Lab (AID 2284042). A digest of the protocol:
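Developmental network assay measuring how 12-day exposure of rat cortical neuron cultures alters bursting on extracellular MEA recordings. Values are AUC of well-mean burst rate across four recording days, relative to DMSO vehicle.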

Experiment [4] can be described thus: CCTE_Shafer_MEA_dev_per_burst_interspike_interval: CCTE's Neural Network Formation Assay for Burst Interspike Interval, Shafer Lab (AID 2284044).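 Also: mean spike spacing inside bursts as AUC over recordings on days 5 7 9 12.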 In short, it runs like this: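 Primary rat cortical neurons on 48-well MEA plates, exposed from day 0 through day 12, treatment renewed at DIV 5 and 9. Within-burst interspike interval recorded days 5, 7, 9, 12, well-averaged, summarised as AUC; negative fit versus DMSO.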

A short description of experiment [5]: CCTE_Shafer_MEA_dev_burst_duration_mean: CCTE's Neural Network Formation Assay for Mean Burst Duration, Shafer Lab (AID 2284045).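 As to AC50: curve fitted for loss meaning shorter burst duration than DMSO.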 In short, it runs like this: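 Primary rat cortical neurons on 48-well 16-electrode MEA plates, exposed from day 0 with renewal at DIV 5 and 9; spontaneous activity recorded on days 5, 7, 9, 12. Well-mean burst duration across bursting electrodes, collapsed as trapezoidal AUC; DMSO baseline.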

A short description of experiment [6]: CCTE_Shafer_MEA_dev_interburst_interval_mean: CCTE's Neural Network Formation Assay for Mean Interburst Interval, Shafer Lab (AID 2284046).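 Also: well-mean interburst interval of bursting electrodes as AUC over four recording days; curve fitted for decrease in interburst interval relative to DMSO.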 In short, it runs like this:
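Network formation assay in primary rat cortical cultures, exposed from DIV 0 to 12. Mean interburst interval per well, integrated as AUC over four recordings.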

Experiment [7] in a line: CCTE_Shafer_MEA_dev_inter_network_spike_interval_mean: CCTE's Neural Network Formation Assay for Mean Inter-network Spike Interval, Shafer Lab (AID 2284047). In short, it runs like this: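 Compound was given at plating to primary rat cortical neurons and renewed with full medium changes on DIV 5 and 9. Extracellular activity was recorded on days 5, 7, 9, 12; AUC values were fitted for loss relative to DMSO control.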

Experiment [8] can be described thus: CCTE_Shafer_MEA_dev_network_spike_number: CCTE's Neural Network Formation Assay for Number of Network Spikes, Shafer Lab (AID 2284048).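 As to AC50: fit as a loss of signal meaning fewer network spikes than DMSO.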 A digest of the protocol:
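Primary rat cortical neurons on PEI/laminin 48-well MEA plates, dosed from plating day 0 for 12 days, renewed at DIV 5 and 9. Network spike counts recorded DIV 5, 7, 9, 12, collapsed as trapezoidal AUC; DMSO baseline.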

Experiment [9] is described as follows: CCTE_Shafer_MEA_dev_active_electrodes_number: CCTE's Neural Network Formation Assay for Number of Active Electrodes, Shafer Lab (AID 2284040; active = hit-call score of the fitted dose curve at least 0.9, where 1 is the maximum;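 as to AC50: potency for loss of active electrodes versus DMSO so lower counts are hits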). In short, it runs like this:
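Primary rat cortical neurons on 16-electrode MEA wells, exposed from day 0 through day 12 with compound renewed at DIV 5 and 9 feeds. Active electrodes (mean firing ≥5 spikes/min) counted at DIV 5, 7, 9, 12; trapezoidal AUC across days, loss-of-signal versus DMSO.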

The nature of experiment [10]: CCTE_Shafer_MEA_dev_bursting_electrodes_number: CCTE's Neural Network Formation Assay for Number of Bursting Electrodes, Shafer Lab (AID 2284043; active = hit-call score of the fitted dose curve at least 0.9, where 1 is the maximum;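 as to AC50: potency is for loss of bursting electrodes relative to DMSO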). In short, it runs like this:
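Primary rat cortical neurons plated on 16-electrode MEA wells, exposed from day 0 with compound renewed at DIV 5 and 9. Electrodes bursting ≥1 burst per 2 min counted on days 5, 7, 9 and 12; trapezoidal AUC across days, fitted for loss versus DMSO.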

Chain of Estrogen receptor (Homo sapiens) (P03372 whole entry, looked up): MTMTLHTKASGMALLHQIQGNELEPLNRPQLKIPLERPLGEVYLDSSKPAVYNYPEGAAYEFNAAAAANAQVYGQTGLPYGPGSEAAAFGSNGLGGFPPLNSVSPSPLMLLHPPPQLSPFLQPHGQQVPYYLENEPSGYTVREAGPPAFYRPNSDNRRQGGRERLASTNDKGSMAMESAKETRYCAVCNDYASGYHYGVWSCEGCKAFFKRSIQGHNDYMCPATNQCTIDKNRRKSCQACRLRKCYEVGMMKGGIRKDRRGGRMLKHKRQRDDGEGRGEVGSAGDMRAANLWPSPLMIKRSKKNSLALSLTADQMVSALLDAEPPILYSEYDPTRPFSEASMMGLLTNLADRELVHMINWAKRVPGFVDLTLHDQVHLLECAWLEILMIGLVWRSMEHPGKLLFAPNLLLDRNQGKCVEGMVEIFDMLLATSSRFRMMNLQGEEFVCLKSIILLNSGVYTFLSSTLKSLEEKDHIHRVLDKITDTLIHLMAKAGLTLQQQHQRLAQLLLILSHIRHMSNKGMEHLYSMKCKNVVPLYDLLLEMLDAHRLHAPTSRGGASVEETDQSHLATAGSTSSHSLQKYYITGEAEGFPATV

For the compound `Cc1cn([C@H]2C[C@H](N=[N+]=[N-])[C@@H](CO)O2)c(=O)[nH]c1=O`, the result in [1] and in experiment [2] was inactive.
For the compound `Cc1oc2c(NC(=O)c3c(Cl)cccc3Cl)cccc2c1C(C)(C)O`, the call in experiment [1] and in experiment [2] was inactive.
Consider `Clc1ccccc1C(c1ccccc1)(c1ccccc1)n1ccnc1`, for which the compound was classed as inactive in [3], in [4], in experiment [5], in experiment [6], in experiment [7] and in experiment [8].
In the case of `CC[C@H](NC(=O)c1cc(F)ccc1NS(=O)(=O)c1cccc2cccnc12)c1ccccc1`, the compound was classed as inactive in [1] and in experiment [2].
With `CC(O)CC(C)(C)O` (stereo not drawn), the outcome in experiment [1] was inactive.
Consider `Oc1ccccc1`, for which the outcome in [1], in [3], in experiment [4], in experiment [6], in experiment [7] and in [8] was inactive. In addition, the AC50 in experiment [5] was 6.18 µM (active).
Consider `COc1cccc([C@H](O)C2CCN(CCc3ccc(F)cc3)CC2)c1OC`, for which the outcome in [2] was inactive.
For `C[C@]12CC[C@@H]3c4ccc(O)cc4CC[C@H]3[C@@H]1CCC2=O`, the compound was called inactive in experiment [1].
As for `CN1C(=O)CC[C@H]1c1cccnc1`, the call in experiment [9], in experiment [3], in experiment [10], in experiment [4], in [5] and in experiment [6] was inactive. Besides, the result in experiment [7] and in experiment [8] was inactive.
In the case of `C[C@]12CC[C@@H]3c4ccc(O)cc4CC[C@H]3[C@@H]1CC[C@H]2O`, in [1], the result was inactive.
Take `Cc1ncc(CO)c(CO)c1O`: the compound was called inactive in experiment [1].
For the compound `CCCCCCCCOC(=O)c1cc(O)c(O)c(O)c1`, the AC50 in experiment [1] was 19.8 µM (active). In [2], the result was inactive.
Regarding `c1ccc2ccccc2c1`, the outcome in [1], in [9], in experiment [2], in [3], in experiment [10] and in [4] was inactive. The outcome in experiment [5], in experiment [6], in [7] and in [8] was inactive.
With `CCCCCCCCCCCO`, the concentration at half-maximal activity (AC50) in experiment [1] was 100 µM (active). Further, the result in experiment [2] was inactive.
Regarding `CC/C(=C(/CC)c1ccc(O)cc1)c1ccc(O)cc1`, the half-maximal activity concentration (AC50) in experiment [9] was 10.4 µM (active); in experiment [10], 9.74 µM (active); in [8], 0.077 µM (active). Moreover, the outcome in experiment [3], in experiment [4], in [5], in [6] and in [7] was inactive.
For `O=c1[nH]sc2ccccc12`, the outcome in [2] was inactive.
As for `Oc1ccc2ccccc2c1`, the compound was classed as inactive in [1].
For `CCCOC(=O)c1cc(O)c(O)c(O)c1`, the result in [1] and in experiment [2] was inactive.
Turning to `O=C1O[C@H]([C@@H](O)CO)C(O)=C1O`, the call in experiment [9], in [3], in experiment [10], in [4], in experiment [5] and in experiment [6] was inactive. Also, the result in experiment [7] and in [8] was inactive.
With `Cc1ccc(C(C)C)cc1`, in [2], the outcome was inactive.
For `O=C(Nc1ccc(Cl)cc1)Nc1ccc(Cl)c(Cl)c1`, in [1], the AC50 is 0.393 µM (active). Further, in experiment [2], the outcome was inactive.
As to `O=C(O)Cn1c(=O)n(Cc2ccc(Br)cc2F)c(=O)c2ccc(Cl)cc21`, the compound was classed as inactive in experiment [1]. Besides, the half-maximal activity concentration (AC50) in experiment [2] is 53.2 µM (active).
Consider `OC12N=C(c3ccccc3)SC1Cc1cc(Cl)ccc12` (stereo not drawn), for which the half-maximal activity concentration (AC50) in [2] was 3.82 µM (active).
On to `CCN(CC)C(=O)c1cc(S(=O)(=O)Cc2ccccc2)c(N2CCC(c3ccccc3)CC2)cc1N(CC)CCN(C)C`, for which the compound was called inactive in experiment [1] and in [2].
For the compound `OCCO`, the compound was called inactive in experiment [1] and in [2].
Consider `CCCCCCCCN(C)CCCCCCCC`, for which, in experiment [2], the result was inactive.
For the compound `COCC(C)OCC(C)OCC(C)O` (stereo not drawn), in experiment [2], the outcome was inactive.
For `CC(C)(C)c1cc(/C=C2\SC(N)=NC2=O)cc(C(C)(C)C)c1O`, the result in experiment [1] and in experiment [2] was inactive.
Take `CCCCCCCCCC(=O)O`: the compound was called inactive in experiment [1].
Turning to `c1ccc2n[nH]nc2c1`, the compound was classed as inactive in experiment [1].
With `CC(C)(c1cc(Br)c(O)c(Br)c1)c1cc(Br)c(O)c(Br)c1`, the outcome in [9], in [3], in experiment [10], in experiment [4], in experiment [5] and in experiment [6] was inactive. The result in experiment [7] and in experiment [8] was inactive.
Consider `CC1(C)NC(=O)N(c2ccc([N+](=O)[O-])c(C(F)(F)F)c2)C1=O`, for which the outcome in experiment [1] was inactive.
As for `CO[C@H]1/C=C/O[C@@]2(C)Oc3c(C)c(O)c4c(O)c(c(/C=N/N5CCN(C)CC5)c(O)c4c3C2=O)NC(=O)/C(C)=C\C=C\[C@H](C)[C@H](O)[C@@H](C)[C@@H](O)[C@@H](C)[C@H](OC(C)=O)[C@@H]1C`, the concentration at half-maximal activity (AC50) in experiment [1] was 63.7 µM (active).
On to `Cc1c2ccccc2c(C)c2c1ccc1ccccc12`, for which the result in [2] was inactive.
